In the library only some 0.54% were active in any assay of this set; here they are far more common.
CatB mixtures: cathepsin B inhibitors from pooled compounds, primary screen, biochemical, compound mixtures, AMC fluorescence. P07858. AID 488, 2006. inhibition, %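 (ten-compound pools at 5 µM per compound and 50 µM total)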. 62,000 tested, 0.06% active. Purified cathepsin B, AMC dipeptide fluorescence; in the data active = inhibition above about 22%, passing the limit was not always enough;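 also: 0% = enzyme without compound and 100% = no enzyme blank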
C1s block: complement C1s protease inhibitors, primary screen, biochemical, 10-compound mixtures. Complement C1s subcomponent (Homo sapiens), P09871. purified C1s, fluorogenic AMC substrate, pooled mixtures. mean inhibition % of two 10-compound mixtures (stronger effect = higher value), % at 5 µM (by protocol). 62,000 tested, 0.16% active. AID 538, 2006;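 active = inhibition above 20% in each of the two 10-compound mixture wells holding the compound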;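 also: 0% = enzyme wells lacking compound mixture and 100% = no-enzyme blank wells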
CatB inh: human cathepsin B inhibitors, primary screen, biochemical, fluorogenic substrate. P07858. purified cathepsin B, fluorescence. inhibition, %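 (tested at 10 µM)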. 63,000 tested, 0.1% active. AID 453, 2006; in the data active = inhibition above about 21%;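 also: 0% = enzyme with no compound and 100% = no enzyme blank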
CatL inh: inhibitors of human cathepsin L, biochemical | AID 460, 2006 | inhibition, %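 (tested at 10 µM)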 | purified cathepsin L, fluorogenic substrate, fluorescence | 58,000 tested, 0.17% active | Procathepsin L (Homo sapiens), P07711; in the data active = inhibition above about 45%;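 also: 0% = enzyme with no compound and 100% = no enzyme blank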
Target sequence (P07711 114-288 limits assumed): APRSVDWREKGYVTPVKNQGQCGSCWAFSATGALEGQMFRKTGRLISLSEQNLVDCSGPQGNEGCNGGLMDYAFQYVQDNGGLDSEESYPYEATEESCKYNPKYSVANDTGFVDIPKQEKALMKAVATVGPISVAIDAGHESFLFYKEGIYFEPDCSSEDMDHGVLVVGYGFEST
Target sequence (P07711 292-333 limits assumed): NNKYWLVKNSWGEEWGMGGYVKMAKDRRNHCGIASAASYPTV
CatS inh: inhibitors of human cathepsin S, biochemical, compound mixtures. 62,000 tested, 0.06% active. inhibition, %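 (tested at 5 µM per compound within 10-compound mixtures)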. P25774. recombinant cathepsin S, AMC dipeptide fluorescence, pooled mixtures. AID 501, 2006; in the data active = inhibition above about 32%, passing the limit was not always enough;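 also: 0% = enzyme without compound and 100% = blank without enzyme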
Target sequence (P25774 115-331 limits assumed): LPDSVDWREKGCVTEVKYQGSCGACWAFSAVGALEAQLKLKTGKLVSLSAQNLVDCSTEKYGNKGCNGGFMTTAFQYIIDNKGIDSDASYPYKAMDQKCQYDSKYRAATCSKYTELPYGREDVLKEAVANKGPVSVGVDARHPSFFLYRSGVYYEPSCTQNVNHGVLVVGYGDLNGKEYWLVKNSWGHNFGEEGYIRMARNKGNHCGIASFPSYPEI
Cathepsin G inh: human cathepsin G inhibitors, primary screen, biochemical, pooled compound mixtures, AMC fluorescence; P08311; purified enzyme, AMC-tetrapeptide fluorescence; inhibition, % at 5 µM (by protocol); 62,000 tested, 0.2% active; AID 581, 2007;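 active = inhibition above 20% in each of the two mixture wells holding the compound; inactive = inhibition of 20% or less in either well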;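 also: 0% = enzyme control without mixture and 100% = blank lacking enzyme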
Target sequence (P08311 21-244 limits assumed): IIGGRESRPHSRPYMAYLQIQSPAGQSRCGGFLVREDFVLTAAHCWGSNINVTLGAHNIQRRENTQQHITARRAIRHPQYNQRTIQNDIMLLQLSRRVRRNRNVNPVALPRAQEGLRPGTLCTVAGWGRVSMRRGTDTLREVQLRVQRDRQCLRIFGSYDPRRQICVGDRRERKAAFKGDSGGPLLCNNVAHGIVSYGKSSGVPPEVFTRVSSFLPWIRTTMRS
* hit, by the source's call; ? = inconclusive; nt = no result given.

SMILES | CatB mixtures | C1s block | CatB inh | CatL inh | CatS inh | Cathepsin G inh
COC(=O)Cn1nc(-c2ccccc2)c2ccccc21 | 3.2 | 10.8 | 7.9 | 1.8 | -3.1 | 5.2
CN/C=C1\C(=O)C(C)(C)Oc2ccc3ccc(=O)oc3c21 | 5.0 | 23.1* | 5.1 | 12.3 | 1.3 | 10.0
O=C(OCC(=O)N1CCOCC1)c1ccc[nH]c1=O | 2.0 | 3.5 | 0.2 | 3.7 | -5.5 | 1.7
CC(=O)CCc1c(C)c2cccc(C)c2[nH]c1=O | 0.2 | 8.4 | 3.4 | 104.5* | -1.4 | 10.2
COc1ccc(-c2cc(C(=O)NCc3ccc(Cl)cc3)no2)cc1OC | 0.8 | 7.2 | -0.5 | 0.0 | 9.2 | 55.3*
O=C(c1cncc(Br)c1)N1CCN(c2ccc(N3CCOCC3)nn2)CC1 | 0.5 | 0.8 | 52.2* | 14.1 | 11.3 | 2.3
CCN(C(=O)COc1cc(=O)n(CC)c2ccccc12)c1cccc(Cl)c1 | 3.9 | 17.8 | 25.0* | 3.4 | 6.4 | 10.3
COc1ccccc1S(=O)(=O)Cc1ccc(C(=O)NCCN2CCCCCC2)o1 | 4.6 | -9.9 | 1.9 | 50.4* | -1.6 | 3.1
CSc1nc(-c2ccco2)nn1C(=O)c1ccco1 | 6.2 | 60.0* | -5.3 | nt | 2.1 | 22.6*
O=c1cc(CSc2ccccn2)[nH]c(=O)[nH]1 | 6.4 | -7.5 | 2.0 | 11.9 | 40.5* | 0.6
C=CS(=O)(=O)c1ccc(Oc2ccc(S(=O)(=O)C=C)cc2)cc1 | 5.5 | 6.7 | 0.3 | -3.2 | 38.6* | 0.5
Cc1nc2sc3c(c2c2nc(-c4ccco4)nn12)CC(C)(C)OC3 | 3.4 | 20.5 | -1.5 | 4.9 | -2.0 | 12.6
Cc1cc(C)cc(C(=O)n2cnnc2N)c1 | -2.2 | 8.6 | -1.5 | 10.0 | 13.7 | 65.5*
CCc1ccccc1NC(=O)CSc1nnc([C@@H](N)Cc2ccccc2)o1 | 7.2 | 14.5 | 3.7 | nt | 32.9 | 9.3
Cn1cnnc1SCc1ccc(C(=O)n2ncc(C#N)c2N)cc1 | -1.5 | -5.5 | 3.0 | 18.5 | -4.5 | 47.1*
COc1ccc2c(c1)CCc1c(C(=O)NCc3cccnc3)noc1-2 | 10.6 | 18.9 | -0.5 | -4.8 | ? | 87.2*
COc1cc(C)nc(OCCNS(=O)(=O)c2cc(C)ccc2C)n1 | -1.2 | -3.9 | -3.1 | 13.4 | 7.7 | -2.6
CCCCN(CC)CCNC(=O)c1cc2c(=O)n(C)c3ccccc3c2n1C | 2.5 | 2.2 | -1.1 | -0.5 | 56.9* | 6.9
CCOC(=O)C1=C(C)NC(C)=C(C(=O)OC)C1c1cccc(Cl)c1Cl (stereo not drawn) | -7.6 | -1.1 | 33.5* | 3.1 | -1.9 | 10.4
O=C(CSc1nnc(CNC(=O)c2cccs2)o1)NCCc1ccccc1 | 6.7 | -1.4 | 0.3 | 7.8 | -3.1 | 3.0
CCOC(=O)c1c(C)oc(/N=C/c2ccccc2O)c1C#N | -5.3 | -5.0 | 1.8 | -4.9 | -7.5 | -2.8
C1CCC2(CC1)C1=C(CCCC1)Nc1nnnn12 | -0.2 | 2.9 | 1.7 | 0.1 | 0.7 | 6.5
COC(=O)C1=C(C)NC(=O)CC1c1cccc(Cl)c1Cl (stereo not drawn) | 2.1 | 4.7 | 5.8 | nt | 1.9 | 9.1
CC(C)N(C(=O)CSc1nnnn1C1CCCC1)C(C)C | -5.9 | -51.7 | 4.3 | 11.7 | -4.7 | -7.5
Cc1ccc(NC(=O)CCn2nc(C)cc2C)c(C)c1 | 4.3 | 5.4 | 3.3 | -1.4 | 12.2 | 10.0
SMILES | CatB mixtures | C1s block | CatB inh | CatL inh | CatS inh | Cathepsin G inh
COc1ccc2nc(CC(C)(C)CC(=O)O)c[n+]([O-])c2c1 | 5.8 | 0.7 | 23.2* | -12.4 | -14.8 | 0.0
COc1ccc(-c2nnc(-c3cccs3)o2)cc1OC | 1.0 | -12.2 | -0.3 | -62.3 | 3.1 | -13.4
O=C(c1ccc(N2CCOCC2)nc1)N1CCOCC1 | 0.0 | 4.7 | 2.0 | -8.6 | 5.6 | 1.0
Cc1cccc(NC(=O)CCn2nc(C)cc2C)c1 | -4.4 | 2.5 | 1.9 | 58.8* | 1.1 | -0.3
Cc1ccc2c(c1)N(CCC(=O)NCCCOC(C)C)C(=O)C(C)O2 (stereo not drawn) | 1.6 | -0.2 | 1.0 | 8.5 | 4.9 | -2.9
CCS(=O)(=O)n1nc(-c2ccco2)nc1SC | -0.3 | -114.8 | 3.4 | nt | -0.3 | 4.3
O=S(=O)(c1ccc(Oc2ccc(S(=O)(=O)N3CCOCC3)cc2)cc1)N1CCOCC1 | 1.2 | 3.5 | -2.0 | 11.9 | -2.6 | 8.2
CC1(C)CC(=O)c2c(-c3cccs3)n[nH]c2C1 | 0.0 | -0.2 | 2.7 | -3.2 | -0.8 | 6.8
COc1cccc(NC(=O)c2nc3ncccn3n2)c1 | 0.8 | 1.9 | 1.4 | 1.3 | 1.5 | -5.2
COc1cccc(C2=CC(c3cccc(OC)c3OC)n3nnnc3N2)c1 (stereo not drawn) | 5.2 | 30.2* | 4.0 | 0.1 | -3.6 | 33.8
O=C(CCn1c(=O)c2ccccc2n(Cc2cc(=O)n3ccccc3n2)c1=O)NCc1ccco1 | 4.0 | 11.0 | 2.5 | -10.2 | -2.2 | 8.2
COc1ccc(-n2c(SCC(=O)N3CCN(c4ccccc4)CC3)nc3c(c2=O)SCC3)cc1 | 3.6 | 0.4 | 0.0 | -7.1 | -4.6 | 6.4
COc1cc2nc(-c3cccs3)oc(=O)c2cc1OC | 6.2 | 11.4 | -0.9 | -6.3 | 5.6 | 22.5*
CCOC(=O)N1CCN(C(=O)CN(c2cccc(C)c2)S(=O)(=O)c2ccc(C)cc2)CC1 | 6.6 | 57.7* | 3.8 | 8.1 | 16.0 | 10.1
N#Cc1c(N2CCCC2)nc(N)c2c(N)nc(N3CCCC3)cc12 | 76.8* | -98.0 | 45.4* | 18.4 | 59.0* | -0.8
CC1=C(C)CS(=O)N(S(=O)(=O)c2ccc(Cl)cc2)C1 (stereo not drawn) | 31.7* | 6.5 | 23.7* | nt | 6.4 | 9.1
Cn1c(=O)c2c(-c3ccccc3)n(-n3cnnc3)cc2n(C)c1=O | 50.3* | 2.9 | 59.2* | 25.4 | -6.1 | 8.6
CCN1C(=O)CC(c2ccco2)Sc2ccccc21 (stereo not drawn) | 1.6 | -2.1 | -2.8 | -6.5 | 0.0 | -2.9
CC(=O)Nc1ccc(-c2ccccc2)s1 | 3.1 | -6.5 | -4.9 | nt | -5.3 | -2.7
O=C(O)CSc1ccccn1 | -3.0 | -43.5 | 8.5 | -1.6 | -6.1 | -21.7
COc1ccc2c(C)nc(Nc3nc(C)cc(C)n3)nc2c1 | -2.4 | -10.4 | 3.6 | 61.3* | 1.0 | 2.5
COc1ccc(OC)c(C2C(C#N)=C(N)Oc3cc(C)n(Cc4ccccn4)c(=O)c32)c1 (stereo not drawn) | nt | nt | 1.7 | 63.3* | nt | nt
Cc1nc(NC(=O)CSc2nc3cccnc3n2Cc2ccccc2)sc1C | -1.1 | -4.0 | -1.4 | 0.5 | 16.4 | 0.0
